# PubChem BioAssay (NCATS)
# Values joined by “and” are separate entries in the source; they are usually repeats but may differ in a detail not shown here. Equal values may be shown once. Results filed as inconclusive are left out. Active and inactive are the calls of the source.
# Test: qHTS assay for small molecule agonists of the antioxidant response element (ARE) signaling pathway (AID 651741; active = well fitted activation curve with a large enough effect in the signal ratio; the % refers to the signal ratio)
# Conditions: HepG2 ARE-bla reporter, beta-lactamase FRET ratio, 16 h; series mostly up to 96 µM
# How it was run: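 HepG2 ARE-bla cells plated at 2,000 cells/well and incubated 5 h at 37 C/5% CO2 received 23 nL compound in DMSO. After 16 h at 37 C, LiveBLAzer B/G FRET substrate was applied for 2 h at room temperature and fluorescence read.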
# Note: % of control where 0% means no effect.
row,Structure (SMILES),Potency
1,NCCNc1cccc2ccccc12,inactive
2,CC1(C)OC[C@@H]2O[C@@]3(C(=O)O)OC(C)(C)O[C@H]3[C@@H]2O1,inactive
3,OC[C@H]1O[C@@H]2O[C@H]3[C@H](O)[C@@H](O)[C@@H](O[C@H]4[C@H](O)[C@@H](O)[C@@H](O[C@H]5[C@H](O)[C@@H](O)[C@@H](O[C@H]6[C@H](O)[C@@H](O)[C@@H](O[C@H]7[C@H](O)[C@@H](O)[C@@H](O[C@H]8[C@H](O)[C@@H](O)[C@@H](O[C@H]1[C@H](O)[C@H]2O)O[C@@H]8CO)O[C@@H]7CO)O[C@@H]6CO)O[C@@H]5CO)O[C@@H]4CO)O[C@@H]3CO,inactive
4,CCCCOC(=O)CC(CC(=O)OCCCC)(OC(C)=O)C(=O)OCCCC,inactive
5,CCCCCCCCOc1ccc(C(=O)c2ccccc2)c(O)c1,inactive
6,CCCCCCCCCCCCCCCC(=O)O,inactive
7,CCCN(CCC)S(=O)(=O)c1ccc(C(=O)O)cc1,inactive

# Test: qHTS assay for small molecule activators of the p53 signaling pathway (AID 651743; active = well fitted activation curve with a large enough effect in the signal ratio, not every such curve was filed as active; the % refers to the signal ratio)
# Conditions: HCT-116 p53RE-bla, beta-lactamase FRET ratio, 16 h; activation: hits give high values
# How it was run: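 HCT-116 p53RE-bla, 4,000 cells/well; 5 h settle; cpd/DMSO 16 h, 37 C; LiveBLAzer B/G 2 h RT; fluorescence intensity.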
row,Structure (SMILES),activation
1,CCCCC(CC)COC(=O)c1ccc(N(C)C)cc1 (stereo unspecified),0.436% (inactive) and -4.01% (inactive)
2,C#C[C@]1(O)CC[C@H]2[C@@H]3CCC4=Cc5oncc5C[C@]4(C)[C@H]3CC[C@@]21C,-3.96% (inactive)
3,NCCNc1cccc2ccccc12,1.04% (inactive)
4,CCCCOC(=O)CC(CC(=O)OCCCC)(OC(C)=O)C(=O)OCCCC,-5.7% (inactive)
5,CCCCCCCCOc1ccc(C(=O)c2ccccc2)c(O)c1,-0.0929% (inactive)
6,C=C[C@@]1(C)CC(=O)[C@]2(O)[C@@]3(C)[C@@H](O)CCC(C)(C)[C@@H]3[C@H](O)[C@H](OC(C)=O)[C@@]2(C)O1,-4.19% (inactive)
7,COc1cc([C@H]2Oc3cc([C@H]4Oc5cc(O)cc(O)c5C(=O)[C@@H]4O)ccc3O[C@@H]2CO)ccc1O,-9.47% (inactive)
8,CCCCCCCCCCCCCCCC(=O)O,1.38% (inactive)
9,CCCN(CCC)S(=O)(=O)c1ccc(C(=O)O)cc1,-0.245% (inactive) and -0.015% (inactive)
